SW480 rerep: inducers of DNA re-replication in SW480 colon cancer cells. SW480 DNA re-replication, Hoechst DNA content imaging, 48 h. Potency, µM (top dose mostly 46.1 µM), for the others: top-dose re-replication activation, hits mostly activators. 340,000 compounds, 1.8% hits. AID 624297; further: potency means the concentration at half of the fitted maximal effect; % of control where 0% means no effect; nearly all actives have a fitted effect of over 55% in size
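First, 250 cells per well were seeded. Next, compound or vehicle (23 nL) was pinned in, plates sat 48 hr at 37 C. Finally Hoechst was added for 40 min before fluorescence scanning.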
RORgamma inh: inhibitors of mouse ROR gamma transcriptional activity; Drosophila S2 Gal4-RORgamma UAS-luciferase reporter, 20 h; Potency, µM (doses to about 53.6 µM), for inactives: at the highest dose activity change, negative = inhibition, actives largely listed as inhibitors; 310,000 compounds, 5.4% hits; further: potency means the concentration at half of the fitted maximal effect; on the % scale 0 is the no-effect control and ±100 the full control effect; nearly all actives have a fitted effect of over 60% in size
Target sequence (P51450 whole entry, looked up, the tested form may be a part): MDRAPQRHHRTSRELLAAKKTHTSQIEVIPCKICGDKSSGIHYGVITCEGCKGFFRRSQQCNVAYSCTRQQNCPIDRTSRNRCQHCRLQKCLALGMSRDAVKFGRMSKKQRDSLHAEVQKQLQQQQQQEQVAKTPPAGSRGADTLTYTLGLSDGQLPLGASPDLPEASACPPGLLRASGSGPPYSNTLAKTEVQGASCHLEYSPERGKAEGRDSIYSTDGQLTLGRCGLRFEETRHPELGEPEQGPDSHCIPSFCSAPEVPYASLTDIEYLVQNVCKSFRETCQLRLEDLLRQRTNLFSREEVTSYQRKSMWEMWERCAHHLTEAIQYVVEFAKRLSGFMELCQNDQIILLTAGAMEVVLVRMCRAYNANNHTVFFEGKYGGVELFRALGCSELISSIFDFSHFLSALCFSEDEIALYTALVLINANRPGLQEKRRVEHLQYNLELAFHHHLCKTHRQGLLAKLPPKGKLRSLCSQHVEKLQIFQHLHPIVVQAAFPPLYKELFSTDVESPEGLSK
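Luciferase reporter read in Schneider cells carrying Gal4-RORγ (mouse) and UAS-Photinus luciferase; cells given compound 1 h before 700 uM copper sulfate induction, then incubated 20 h at ambient temperature.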
Gal4-VP16 FLuc: inhibits Gal4-VP16 luciferase reporter, ROR gamma counter-screen. Drosophila S2 Gal4-VP16 UAS-luciferase, luminescence, 20 h. Potency, µM (titrated, usually from 53.6 µM), for the others: at the highest dose activity, negative = inhibition, usual class: inhibitors. 310,000 compounds, 3.5% hits. AID 2546;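 further: Gal4-VP16 expression switched on by copper sulfate through the metallothionein promoter; potency means the concentration at half of the fitted maximal effect; on the % scale 0 is the no-effect control and ±100 the full control effect; nearly all actives have a fitted effect of over 50% in size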
IL-1B inflam inh: blocks inflammasome-driven IL-1 beta release | THP-1 LPS/ATP IL-1B secretion, AlphaLISA, 16 h; stronger effect = lower value | 360,000 compounds, 4.7% hits | activity change, % at 57.5 µM; in the data active means activity change below about -50%; inconclusive means mostly about -30% to -49%; further: on the % scale 0 is the no-effect control and ±100 the full control effect
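Secreted IL-1B measured by AlphaLISA bead assay after 16 h compound exposure of THP-1 cells; compounds (final up to 57.5 uM) added 1 h before LPS (250 ng/mL) and ATP (1.25 mM) stimulation; lower signal means less secretion.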
MCF10A rerep: induces DNA re-replication in MCF 10a normal breast cells. MCF 10A DNA re-replication, Hoechst nuclear intensity, 48 h. Potency, µM (doses to about 46.1 µM), for the others: top-dose activity, positive = re-replication, most hits filed as activators. 350,000 compounds, 2.9% hits; further: potency means the concentration at half of the fitted maximal effect; % of control where 0% means no effect; nearly all actives have a fitted effect of over 50% in size
* hit, by the source's call; [ ] = dose if it differs, or a comment. A selection: hits, their analogues and other compounds. The true share with any hit is near 11%. Unless noted, the call rests on the fitted dose curve; in most records, active means well fitted curve in the direction sought with a large enough effect; inconclusive means small, poorly fitted or top-dose-only effect, or another doubt; inactive means no such curve, though single readings can be large; an effect the other way counts as inactive or inconclusive.

For O=C(NCc1ccccc1)C(c1cccc2ccccc12)n1c(=O)c(-c2ccccc2)nc2ccccc21 (stereo unspecified) the results were IL-1B inflam inh -4.
`O=C(Nc1nccs1)C(NS(=O)(=O)c1ccc(Br)s1)c1ccccc1` (stereo unspecified) gave SW480 rerep -6%, RORgamma inh 11µM*, Gal4-VP16 FLuc inconclusive, IL-1B inflam inh 24 and MCF10A rerep 0%.
For CC(C)N(C(=S)Nc1ccc(S(=O)(=O)N2CCOCC2)cc1)c1ccccc1 the results were SW480 rerep -6%, IL-1B inflam inh 3 and MCF10A rerep -26%.
For CCN1C(=O)c2cccc3c(S(=O)(=O)N(C(=O)c4cccnc4)c4ccc(OC)cc4)ccc1c23 the results were SW480 rerep inconclusive, RORgamma inh -36%, Gal4-VP16 FLuc inconclusive, IL-1B inflam inh 39 and MCF10A rerep inconclusive.
Screening CCCCn1c(N)c(N(Cc2ccccc2OC)C(=O)C(C)Oc2cccc(Cl)c2)c(=O)[nH]c1=O (stereo unspecified) returned IL-1B inflam inh 10.
Screening O=C(COc1ccccc1)Nc1cc(Cl)ccc1Cl returned SW480 rerep -7%, RORgamma inh -9%, Gal4-VP16 FLuc 4%, IL-1B inflam inh 27 and MCF10A rerep 0%.
For Nn1c(SCC(=O)N2CCCC2)nnc1-c1cccs1 the results were IL-1B inflam inh -9.
For CCN1CCN(c2ccc(S(=O)(=O)N3CCCCC3)cc2NC(=O)/C=C/c2ccc(OC)c(OC)c2)CC1 the results were SW480 rerep 17%, IL-1B inflam inh -5 and MCF10A rerep 0%.
`C/C(=N/Nc1ccc([N+](=O)[O-])cc1)c1c[nH]c2ccccc12` gave SW480 rerep 1%, RORgamma inh inconclusive, Gal4-VP16 FLuc inconclusive, IL-1B inflam inh -4 and MCF10A rerep 24%.
Screening CCOC(=O)CNC(=O)CSc1nc2c(C)cccc2cc1CC returned SW480 rerep 17%, RORgamma inh -20%, Gal4-VP16 FLuc -4%, IL-1B inflam inh -98* and MCF10A rerep 7%.
For COc1cc(C2CC(c3ccccc3)=NN2c2ccccc2)ccc1OCC(=O)O (stereo unspecified) the results were SW480 rerep 16µM*, RORgamma inh -29%, Gal4-VP16 FLuc -6%, IL-1B inflam inh -9 and MCF10A rerep 4.1µM*.
`O=C(N/N=C/c1c[nH]c2ccccc12)c1cc(-c2cccc3ccccc23)n[nH]1` gave SW480 rerep inconclusive, RORgamma inh -45%, Gal4-VP16 FLuc inconclusive, IL-1B inflam inh -52* and MCF10A rerep 9.2µM*.
Screening Cc1ccccc1C(=O)N1CCC(C(=O)NC(C)c2ccc(-n3ccnc3)cc2)CC1 (stereo unspecified) returned SW480 rerep 2%, RORgamma inh -5%, Gal4-VP16 FLuc -7%, IL-1B inflam inh 3 and MCF10A rerep -5%.
Screening CCCCNc1nc(C)nc2c1nc(-c1ccccc1)n2CCCN1CCCCC1C (stereo unspecified) returned RORgamma inh -20% and Gal4-VP16 FLuc -7%.
`O=C(Cn1ncc2c([nH]c3ccccc32)c1=O)N1CCOCC1` gave SW480 rerep -2%, RORgamma inh 7%, Gal4-VP16 FLuc -12%, IL-1B inflam inh -2 and MCF10A rerep -1%.
Cc1ccc(SC2=C(N(C)C)C(=O)c3ccccc3C2=O)cc1 was read as SW480 rerep inconclusive, IL-1B inflam inh -64* and MCF10A rerep 12µM*.
Screening CCOc1ccc(Cl)cc1-c1cc(C(=O)NCc2ccccc2OC)[nH]n1 returned IL-1B inflam inh 0.
CCSc1nnc(NC(=O)CSc2nccn2-c2cc(C)cc(C)c2)s1 was read as SW480 rerep -5%, RORgamma inh 14µM*, Gal4-VP16 FLuc inconclusive, IL-1B inflam inh 4 and MCF10A rerep 12%.
C[C@H](NC(=O)c1nc[nH]c1C(=O)NCCCCCN)C(=O)OCc1ccccc1 was read as SW480 rerep 0%, IL-1B inflam inh 18 and MCF10A rerep -3%.
For CCc1ccc(NC(=S)Nc2cc(OC)c(NC(=O)C(C)C)cc2OC)cc1 the results were SW480 rerep 3%, RORgamma inh 8.9µM*, Gal4-VP16 FLuc 18µM*, IL-1B inflam inh 13 and MCF10A rerep 2%.
For CN(C)c1ncnc2c1ncn2C1OC(CO)C(O)C1O (stereo unspecified) the results were SW480 rerep 7.3µM*, RORgamma inh 13%, Gal4-VP16 FLuc -1%, IL-1B inflam inh 35 and MCF10A rerep inconclusive.
Screening O=S(=O)(Nc1ccc(O)c2ccccc12)c1cccs1 returned SW480 rerep inconclusive, RORgamma inh inconclusive, Gal4-VP16 FLuc -26%, IL-1B inflam inh -99* and MCF10A rerep inconclusive.
Screening Cc1ccc(C)c(N/C(N)=N/c2nc(C)cc(C)n2)c1 returned SW480 rerep 4%, RORgamma inh 1%, Gal4-VP16 FLuc -12%, IL-1B inflam inh -111* and MCF10A rerep 10%.
For Cc1ccc2c(c1)N(C(=O)CCC(=O)NCCN1CCOCC1)CCO2 the results were SW480 rerep 4%, RORgamma inh -24%, Gal4-VP16 FLuc 3%, IL-1B inflam inh -9 and MCF10A rerep 2%.
Cc1ccc2cc(CN(Cc3ccco3)C(=O)c3cccs3)c(=O)[nH]c2c1 was read as SW480 rerep 15µM*, RORgamma inh 20%, Gal4-VP16 FLuc 12%, IL-1B inflam inh 30 and MCF10A rerep 2.6µM*.
`Cc1cccc(/C(N)=N/OC(=O)c2ccoc2C)c1` gave SW480 rerep 13%, RORgamma inh inconclusive, Gal4-VP16 FLuc inconclusive, IL-1B inflam inh -1 and MCF10A rerep inconclusive.
CCOC(CCNC(=O)c1cn(CCOC)c(=O)c2c1c1ccccc1n2C)OCC was read as SW480 rerep -7%, RORgamma inh -1%, Gal4-VP16 FLuc -1%, IL-1B inflam inh 22 and MCF10A rerep -7%.
COC(=O)c1scc(C#N)c1N/N=C(\C#N)S(=O)(=O)c1ccc(Cl)cc1 was read as SW480 rerep -10%, RORgamma inh inconclusive, Gal4-VP16 FLuc -28%, IL-1B inflam inh 12 and MCF10A rerep 13µM*.
Screening COC(=O)c1ccc(N/N=C/c2cc([N+](=O)[O-])cc(OC)c2O)cc1 returned SW480 rerep -14%, RORgamma inh 2%, Gal4-VP16 FLuc 0%, IL-1B inflam inh 6 and MCF10A rerep 11%.
COc1ccc(/C=C/C(=O)NC(=S)NCc2ccccc2)cc1OC was read as SW480 rerep 23µM*, RORgamma inh 2.2µM*, Gal4-VP16 FLuc inconclusive, IL-1B inflam inh -3 and MCF10A rerep 7%.
Screening COc1ccc(NC(=O)c2cccc3c(Br)cccc23)cc1 returned SW480 rerep 2%, RORgamma inh -1%, Gal4-VP16 FLuc -17%, IL-1B inflam inh 20 and MCF10A rerep inconclusive.
Screening O=C(NCc1ccc(F)cc1)C1CCCN(c2nc3ccsc3c(=O)s2)C1 (stereo unspecified) returned SW480 rerep inconclusive, RORgamma inh -19%, Gal4-VP16 FLuc 0%, IL-1B inflam inh 1 and MCF10A rerep 12µM*.

Assay outcomes from PubChem BioAssay.
